Results taken from PubChem BioAssay AID686979 (National Center for Advancing Translational Sciences (NCATS), 2013).
Values joined by “and” are separate entries in the source; they are usually repeats but may differ in a detail not shown here. Equal values may be shown once. The whole screen tested about 420,000 compounds, of which about 50,000 (12%) were called active. About 26% were inconclusive and are not listed. Shown is part of a subset that was picked to be rich in actives. Values without a mark were called inactive. Calls follow the shape of the dose curve; as a rule, active = well fitted inhibition curve with a large enough effect; inconclusive = small, poorly fitted or top-dose-only effect; inactive = flat fitted curve, though single readings scatter.

Assay: qHTS for Inhibitors of human tyrosyl-DNA phosphodiesterase 1 (TDP1): qHTS in cells in presence of CPT; also: nearly all actives have a fitted effect of over 55% in size
Conditions: chicken DT40 Tdp1-/-;hTDP1 cells + 20 nM CPT, ATP luminescence, 48 h; series mostly up to 46.2 µM; activity change, negative = growth inhibition: at the top concentration
How it was run: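 Chicken DT40 Tdp1-/- cells stably complemented with human TDP1 were seeded at 400 cells/well in medium containing 20 nM camptothecin, exposed to pin-transferred compounds, and grown at 37 °C for at least 48 hr. Viability was read as ATP luminescence.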
% is scaled to controls: 0 for no effect and ±100 for the full control effect; potency is read from the fitted curve at half-maximal effect.

SMILES	activity change, negative = growth inhibition	Potency
CNC[C@H]1Oc2c(NC(=O)C3CCCCC3)cccc2C(=O)N([C@H](C)CO)C[C@@H]1C	11.7%	–
CCOc1ccc(/C=C/C(=O)N(CC)CC(=O)NCc2cccs2)cc1OC	-17.8%	–
COc1ccc(-c2nnc(SCC(=O)Nc3ccccc3C)o2)cc1OC	-12.2%	–
O=C(Nc1cccc(Cl)c1)c1cc(S(=O)(=O)N2CCCCC2)c[nH]1	11.7%	–
CCCCNC(=O)CSc1nc2n[nH]c(C)c2c(=N)n1-c1cccc(Cl)c1C	–	16.4 µM (active) and 11.6 µM (active)
CCCCN(C(=O)c1nn(C)c(=O)c2ccccc12)c1c(N)n(CCC)c(=O)[nH]c1=O	1.59%	–
N=c1oc2ccccc2cc1C(=O)N/N=C/c1ccccc1	-5.9%	–
CC(C)CC1(C)NC(=O)N(CC(=O)Nc2ccc3c(c2)OCCO3)C1=O (stereo unspecified)	7.31%	–
CN(C)c1ccc(-c2nnc(-c3cccnc3)o2)cc1	–	inactive
CC(OC(=O)c1ccccc1N1C(=O)C2C3CCC(C3)C2C1=O)C(=O)c1ccccc1 (stereo unspecified)	-11.2%	–
CCc1ccccc1NC(=O)[C@@H]1CCC(=O)N1C1OC(=O)c2c1ccc(OC)c2OC (stereo partly specified)	-13.3%	–
COc1cc(=O)n2c(c1C(=O)N(C)Cc1nonc1C)CCN(C(=O)c1ccc(C)cc1C)CC2	14.1%	–
CNC(=O)C1CC(=O)N(c2ccc(OCC(=O)Nc3ccccc3C)cc2)C1 (stereo unspecified)	6.86%	–
CCCCCC1CC(COc2ccccc2)OC1=O (stereo unspecified)	6.66%	–
Cc1ccc(NC(=O)C(=O)NCC(c2cccnc2)N2CCOCC2)cc1 (stereo unspecified)	-12.9%	–
CCOC(=O)Nc1ccc2c(c1)N(C(=O)CCN1CCN(CCO)CC1)c1ccccc1CC2	-0.457%	–
O=C(NC1CCCCC1)c1ccc2c(=O)n(CC3CCCO3)c(=O)[nH]c2c1 (stereo unspecified)	2.52%	–
Nn1c(SCc2ccccc2)nnc1C1CCCCC1	13.1%	–
CC(=O)c1ccc(NC(=O)CSc2nnc(NC(=O)Nc3ccccc3)s2)cc1	-18.4%	–
Cc1ccc(Cl)cc1NC(=S)N(CCN(C)C)Cc1cccs1	-27.7%	–
O=C(O)CSCC(=O)Nc1ccc(C(F)(F)F)cc1	17.9%	–
COc1ccc(C(=O)CSc2c(C(C)C)cnc3c2c(=O)n(C)c(=O)n3C)cc1	–	16.4 µM (active)
CCN(CC)S(=O)(=O)c1ccc2c(c1)nc(CN(C)C(=O)Nc1ccc(Cl)cc1)n2C	–	18.4 µM (active)
CCN(C(=O)COC(=O)c1sccc1C)c1c(N)n(Cc2ccccc2)c(=O)[nH]c1=O	-1.38%	–
Cc1ccc(Cl)c(OCC(=O)N2CCc3ccccc3C2)c1	–	inactive
C/[N+]([O-])=C\c1ccc([N+](=O)[O-])o1	–	25.9 µM (active)

SMILES	activity change, negative = growth inhibition	Potency
CCc1nc2ccc(C(=O)NC3CCN(Cc4ccccc4)CC3)cn2c1N(C)CCN1CCOCC1	-5.59%	–
COc1cc2c(cc1OC)C(COc1ccc(F)cc1)N(C(=O)c1ccccc1F)CC2 (stereo unspecified)	–	18.4 µM (active)
CCNC(=O)C1(C)CCCN(C(=O)c2ccc3ccccc3n2)C1 (stereo unspecified)	-17.1%	–
COc1ccc(C2C(=O)N(C3CCCCCC3)CC(=O)N2CCc2ccc(Cl)cc2)cc1OC (stereo unspecified)	–	23.1 µM (active)
O=C(NCc1ccco1)/C(=C\c1cccc([N+](=O)[O-])c1)NC(=O)c1ccco1	0.91%	–
Cc1ccc2nnn(Cc3cccc(C(C)(C)C)c3O)c2c1	–	20.6 µM (active)
O=C(c1cccc(F)c1)N1CCC2(CCCN(Cc3ccncc3)C2)CC1	-20.6%	–
CSCCC(NS(=O)(=O)c1ccc(C)cc1)C(=O)N1CCCC1 (stereo unspecified)	1.59%	–
COc1ccc(CCNC(=O)CCNS(=O)(=O)c2cc(Br)cnc2N)cc1OC	-14.4%	–
O=C(Oc1ccc(Br)cc1C(=S)N1CCOCC1)c1cccc([N+](=O)[O-])c1	-14.6%	–
Cc1ccc(S(=O)(=O)N(C)C2(C)CCS(=O)(=O)C2)cc1 (stereo unspecified)	-24.8%	–
CCNC(=O)C1(C)CCCN1C(=O)c1ccc(N(C)C)cc1 (stereo unspecified)	-2.17%	–
CCn1cc(C(=O)NCCC(=O)NCCO)c(=O)c2cc3c(cc21)OCO3	4.51%	–
CCC(=O)c1ccc(OC(=O)/C=C/c2cc(OC)c(OC)c(OC)c2)cc1	2.38%	–
Cc1cccc(NC(=O)c2cccc(S(=O)(=O)N3CCCC3)c2)n1	-29.7%	–
COc1ccc(S(=O)(=O)N2CCOCC2)cc1NC(=O)Cc1coc2cc(C)ccc12	-12.2%	–
CCS(=O)(=O)c1ccc(C(=O)NC)c(Cl)c1Cl	1.89%	–
O=[N+]([O-])c1c(NCCO)cc(Sc2nc3ccccc3s2)c2nonc12	–	0.82 µM (active)
CCOC(=O)c1ccccc1C(=O)N1CCOCCOCCOCC1	-5.38%	–
CCc1c(-c2ccc(F)cc2)ncn1Cc1cccc(-c2ccccc2)c1	–	11.6 µM (active)
Cc1cccnc1NC(=O)Cn1c(=O)oc2ccccc21	-1.84%	–
Cc1nnc(NCCO)c2ccccc12	-21.7%	–
CC(C)(C)c1ccc(/C=C2\SC(=O)N=C2N)cc1	-3.83%	–
Cc1cc(C)n(S(=O)(=O)c2cccc([N+](=O)[O-])c2)n1	-8.29%	–
COc1ccc(Cl)cc1N(CC(=O)N1CCCCC1)S(C)(=O)=O	-0.885%	–
